Among the data in PubChem BioAssay AID624304 (Sanford-Burnham Center for Chemical Genomics, 2012) are inhibition values, retold here.

Among all 360,000 compounds or so, about 1,800 (0.5%) were called active. Many of the other results were omitted from the sample, so actives are more common in it than they were. Unmarked numbers belong to inactive results.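 How the source made its calls: active means interference check ratio from 0.5 to 1.5 plus GFP to RFP signal ratio inhibition reaching or exceeding a fixed threshold (cut at about 30% in these data, passing the limit was not always enough); inactive means the rest.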

The test in a line: gst-4 reporter inhibition in live C. elegans – whole organism, uHTS, GFP/RFP fluorescence ratio, strain VP596, SKN-1 inhibitor project, primary screen (AID 624304). Particulars: C. elegans VP596 Pgst-4::GFP/RFP ratio, acrylamide-induced, 24 h; at 21.8 µM; stronger effect = higher value.
For orientation: inhibition means the change of the read-out against control, counted positive when it falls. Regarding `CCCC(=O)N1CCC1(C)C(=O)NCc1ccc(C(C)C)cc1` (stereo not drawn), the inhibition is 14.8%. Consider `NC1=CC(=O)C(=O)c2cccnc21`, for which the inhibition was 18.3%.

For the compound `Cc1nccn1-c1ccc(NC(=O)[C@H]2O[C@@H](n3ccc(=O)[nH]c3=O)[C@H](O)[C@@H]2O)cc1`, the inhibition is 1.64%. The same measure for `CC(NC(=O)c1ccco1)C(=O)Nc1nc(-c2ccccn2)cs1` (stereo not drawn): -5.6%; for `Cc1cc(N=Nc2ccc3ccccc3c2)ccc1O`: 44.4% (active). Consider `O=C(Oc1ccc(-c2nc(-c3ccccn3)no2)cc1)c1ccccc1`, for which the inhibition is 26.9%. The same measure for `CCOC(=O)c1cccc(NC(=O)CN2C(=O)C3CC=CCC3C2=O)c1` (stereo not drawn): 6.29%; for `Cc1ccc(Sc2cc(N3CCOCC3)nc(-c3ccccc3)n2)cc1`: 7.71%; for `COCCNC(=O)CN(C(=O)CCC(=O)Nc1cc(C)on1)c1ccc(C)cc1C`: -14.7%. The figure for `CC(Sc1nncn1C)C(=O)NCCC1=CCCCC1` (stereo not drawn) is -8.96%; for `CCCC1OC23CCCCC2C(C#N)(C#N)C1(C#N)C(=N)O3` (stereo not drawn) it is 39.2% (active); for `c1ccc2c(c1)CCc1snnc1-2` it is 11%. As for `N=c1c2c(-c3ccccc3)c(-c3ccccc3)n(Cc3ccccc3)c2ncn1CCCO`, the inhibition is 36.6% (active). The figure for `Cc1c(NC(=S)Nc2ccccc2)c(=O)n(-c2ccccc2)n1C` is 13.7%. With `COc1ccc(CCc2nc(-c3cccs3)no2)cc1`, the inhibition is -7.8%. The figure for `OCc1nc(CO)n(Cc2ccccc2)n1` is -5.44%; for `COc1ccc(-c2csc(Nc3ccccn3)n2)cc1` it is 40% (active); for `Cc1ccc(F)cc1NC(=O)Cc1nn(C)c(=O)c2ccccc12` it is 35.7% (active). The same measure for `CC(C)CN1CC(C)C(=O)N(c2ccccc2)C1=S` (stereo not drawn): 6.3%. Turning to `COc1ccc(C(C#N)(CC(=O)O)c2cnccn2)cc1OC` (stereo not drawn), the inhibition was 7.82%.

As to `Cc1nonc1C1CCCN1Cc1nc(-c2ccc(F)cc2F)oc1C` (stereo not drawn), the inhibition is 10%.

For `O=C(NCCCn1ccnc1)C(=O)NCC1OCCN1S(=O)(=O)c1cc(F)ccc1F` (stereo not drawn), the inhibition was -7.89%. Turning to `CCOc1cc(CO)ccc1OCC(=O)N1CCCCC1`, the inhibition was 7.04%. The same measure for `Cn1c(SCC(=O)N2CCOCC2)nnc1-c1ccc2ncccc2c1`: 3.82%; for `C=CCCC(=O)N1C[C@H]2CON(C)[C@H]2C[C@H]1c1cccc(Nc2ccccc2)c1`: 3.69%; for `COCCN(C(=O)COC(=O)Cc1cccc(OC)c1)c1c(N)n(Cc2ccccc2)c(=O)[nH]c1=O`: 5.12%. In the case of `O=C(CCc1ccc(S(=O)(=O)NC2CCCCC2)cc1)NCc1ccccc1`, the inhibition was 3.92%. Turning to `CCCNC(=O)C1(C)CCN(C(=O)c2ccccc2OC(F)(F)F)C1` (stereo not drawn), the inhibition is -0.325%. The same measure for `Cc1cc(NC(=O)CCN2CCN(Cc3ccccc3)CC2)ccc1Br`: 1.51%; for `CN(Cc1ccccc1F)c1cc2c(c3c1ccn3C)C1CCC2O1` (stereo not drawn): 6.79%. The same measure for `COc1ccc(-c2nc(CS(=O)CC(=O)NCc3ccccn3)c(C)o2)cc1` (stereo not drawn): 37.6% (active); for `CC1CN/C(=C\C(=O)c2ccc(Br)cc2)C(=O)N1` (stereo not drawn): 15.8%. For the compound `Cc1c(C(=O)NCCN2CCOCC2)sc2nc(-c3ccc(F)cc3)cn12`, the inhibition is 5.89%. The figure for `CC1CCCC(C)N1C(=O)CSc1nnnn1C1CCCC1` (stereo not drawn) is -2.05%.

In the case of `COc1ccc(-c2c(C(C)=O)c(C)nc3sc4c(=O)n(-c5ccc(C)cc5)nnc4c23)cc1`, the inhibition is 12.1%.

On to `CSc1ccc(CNC(=O)c2ccc(NC(=O)C3=CSCCO3)cc2)cc1`, for which the inhibition was 22.9%. The figure for `NC(=O)C1CCN(C2OC(=O)c3ccccc32)CC1` (stereo not drawn) is -35.9%; for `O=S1(=O)CSCS(=O)(=O)C1` it is 10.6%. The figure for `COC(=O)c1ccccc1N=NNc1ccc([N+](=O)[O-])cc1` is 20.6%. Regarding `CCOC(=O)c1cc(C)nc(S(C)(=O)=O)c1C#N`, the inhibition is 13.5%. `O=S(=O)(c1ccc(Sc2nnc3ccccn23)nc1)N1CCOCC1`: the inhibition is 10.2%. The figure for `COc1cccc(NC(=O)CSc2nnc(C3CCCCC3)n2N)c1` is -8.2%; for `CNc1cc(-c2c(OC)cccc2OC)ncn1` it is 4.47%. As for `O=C(CC(O)(C(F)(F)F)C(F)(F)F)Nc1ccc(Cl)c(Cl)c1`, the inhibition is 50.1% (active).

On to `COc1ccccc1N(C)S(=O)(=O)c1ccc(Cl)c(C(=O)Nc2ccncc2)c1`, for which the inhibition was 23.4%. The same measure for `CC(=O)Nc1cnc(-c2ccc(O)cc2C)cn1`: -1.38%; for `CCN1CCN(c2sc(S(C)(=O)=O)nc2S(=O)(=O)c2ccc(Cl)cc2)CC1`: -10.1%; for `CC(C)c1ccc(NC(=O)COC(=O)c2ccc(CN3CCCC3=O)cc2)cc1`: -1.54%.

As to `N/C(Cc1ccc([N+](=O)[O-])cc1)=N\OC(=O)COc1ccc2ccccc2c1`, the inhibition is -1.15%. The same measure for `O=C(/C=C/c1ccco1)Nc1ccc(Oc2ccccc2)cc1`: 48.8% (active); for `CC1CCN(C(=O)Cn2nnnc2CN2CCOCC2)CC1`: -17.8%; for `OCC(CO)(CO)NCc1ccc(-c2ccccc2)cc1`: 5.37%. The same measure for `C[C@H]1CN([C@@H](C)CO)C(=O)CCCn2cc(nn2)CO[C@@H]1CN(C)C(=O)Nc1ccccc1`: 1.2%; for `O=C(NCCc1ccccc1)C1CCC(Cn2c(=O)c3ccccc3n(Cc3cccnc3)c2=O)CC1` (stereo not drawn): 2.01%; for `CCN(CC)S(=O)(=O)c1ccc(N(C)CCc2ccc(OC)c(OC)c2)nc1`: 43% (active).

For the compound `N#CC1(Nc2ccc(-c3ccc(Cl)cc3)cc2)CCCC1`, the inhibition is 69% (active). The figure for `CN1c2ccc(C=O)c3c(C=O)ccc(c23)N(C)C1(C)C` is 39.8% (active); for `COc1cc(OC)c(C(=O)NNC(=O)c2ccccc2-n2cccc2)cc1OC` it is -9.97%; for `CC(C)C[C@@H](COc1ccccc1)N1CCN(CC(C)C)CCC1=O` it is 12.3%. The same measure for `CCCCNC(=O)c1onc(CSc2cccc(OC)c2)c1C(=O)O`: -12.1%; for `CN(Cc1ccccc1)C(=O)COC(=O)c1ccccc1Nc1ccccc1`: -4.32%; for `CC1(C(=O)NS(=O)(=O)c2cccs2)CCN1C(=O)Cc1ccc(-c2ccccc2)cc1` (stereo not drawn): 35.1% (active).

In the case of `Oc1ccc(-c2nncn2-c2ccccc2)cc1`, the inhibition was 3.4%. The same measure for `O=C(NCCCN1CCOCC1)C1CCCN(S(=O)(=O)N2CCCCC2)C1` (stereo not drawn): 6.87%. The same measure for `CN1OC[C@@H]2CN(C(=O)c3ccc(-c4ccccc4)cc3)[C@H](c3ccc(-c4cccc(F)c4)cc3)C[C@@H]21`: -1.35%; for `CNC(=O)/C(C#N)=C/c1c(F)cccc1Cl`: 14.6%.

With `COc1ccc2c(c1)c1ncn(Cc3ccccn3)c(=O)c1n2C`, the inhibition is -9.72%.

On to `O=C(NCc1ccccc1)C1CCN(C(=O)Cc2ccccc2)CC1`, for which the inhibition is 9.03%.

With `CCCn1c(N)c(C(=O)CSc2nnc3n2CCCCC3)c(=O)[nH]c1=O`, the inhibition is 9.24%. The figure for `CC1Cc2ccccc2N1S(=O)(=O)c1cccc(C(=O)OCC(=O)N2CCOCC2)c1` (stereo not drawn) is 17.4%. The same measure for `O=C(NC1CCCC1)C1CC(=O)N(c2ccc(F)cc2)C1` (stereo not drawn): 0.701%; for `Cc1cc(C)c2c(-n3cccc3)c(NC(=O)OCc3ccccc3)sc2n1`: 39.1% (active).

For `CSCCNCc1cn(-c2ccc(F)cc2F)nc1-c1ccccc1C`, the inhibition is -14.2%. As for `CC(=O)c1ccccc1OCc1ccc(C(=O)c2ccccc2)cc1`, the inhibition was 12.8%. Take `Cc1cc(C(C)(C)C)oc1C(=O)N(CC(=O)NC1CCCC1)Cc1ccc(Cl)cc1`: the inhibition is 6.57%. The figure for `COC(=O)CCCC1=CC2=C(c3ccccc3)C(=O)C(C)(OC(=O)C3CCCC3)C(=O)C2=CN1c1ccc(OC)cc1` (stereo not drawn) is -4%. The figure for `Cc1cccc(C(=O)Nc2ccc(C(=O)/C=C/c3cccs3)cc2)c1` is 46.6% (active). For `CC1Cc2ccccc2N1S(=O)(=O)c1cccc(C(=O)NCC(c2ccco2)N2CCCC2)c1` (stereo not drawn), the inhibition was 4.55%. The figure for `O=C1/C(=C/c2cccs2)CCC1C1CCCC1` (stereo not drawn) is 41.6% (active). The figure for `CC(C)(CNCC(O)c1ccccc1)N1CCOCC1` (stereo not drawn) is -7.82%. Turning to `COc1cc(C(=O)Nc2nccs2)cc(OC)c1OC`, the inhibition is 41.9% (active).

Consider `CCOC(=O)C1=C(CNC2CCCCC2)NC(=O)NC1c1cc(C)ccc1C` (stereo not drawn), for which the inhibition was -5.96%.

As to `O=C(N/N=C\c1cccc(Br)c1)c1ccccc1-n1cccc1`, the inhibition is 49.3% (active). The same measure for `CCOC(=O)c1ccc(NC(=O)c2nc[nH]c2C(=O)N[C@@H](CCCCNC(=O)OC(C)(C)C)C(=O)OC(C)(C)C)cc1`: -1.6%; for `Cc1ccc(-c2noc(-c3ccccc3C(=O)NCC3CCCO3)n2)cc1` (stereo not drawn): -3.76%. The figure for `Cc1c(C(=O)NCCN2C(=O)S/C(=C\c3cccs3)C2=O)cccc1[N+](=O)[O-]` is 9.81%. Take `Cc1cccc(N2CCN(C(=O)c3cccc(S(=O)(=O)N4CCc5ccccc5C4)c3)CC2C)c1` (stereo not drawn): the inhibition was -16.8%. The same measure for `CCCCN1CC(C)(C)[C@H](CC(=O)Nc2ccc(Br)cc2)C1=O`: 13%; for `O=C(c1ccc(Cl)cc1)n1cnc2ccccc21`: 11.4%.

Regarding `Cc1nn(-c2ncc(C(F)(F)F)cc2Cl)c(=O)n1-c1ccccc1`, the inhibition was 35.6% (active).

Regarding `COCCn1cnnc1SCC(=O)Nc1cccc(S(=O)(=O)N2CCCCC2)c1`, the inhibition is 47% (active).

In the case of `CCOC(=O)c1c(C(C#N)C#N)cc(C)nc1C`, the inhibition is -3.86%. The figure for `Cc1cc2c(cc1S(=O)(=O)NCc1ccc(Cl)cc1)OCC(=O)N2` is -19.4%.
